Bioassay records as filed in PubChem.
Hits are enriched below; roughly 4.3% of the tested compounds scored in any of these assays.
sPLA2-III inh: human group III sPLA2 inhibitors, primary screen, biochemical, QFRET, BODIPY PC-A2 liposome substrate | Group 3 secretory phospholipase A2 (Homo sapiens), Q9NZ20 | QFRET BODIPY PC-A2 liposome hydrolysis, fluorescence | inhibition, % at 12.2 µM | 370,000 compounds, 0.56% hits | AID 743126, 2013;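 active = inhibition above mean plus 3 SD of compounds lying within the high and low control bounds, cut at about 19% in these data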;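 also: 0% = median of test compound wells and 100% = no enzyme DMSO wells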
ADAM10 inh: human ADAM10 inhibitors, primary screen, biochemical, QFRET, HTS; Disintegrin and metalloproteinase domain-containing protein 10 (Homo sapiens), O14672; inhibition, % at 7 µM; AID 720582, 2013; 370,000 compounds, 0.62% hits; recombinant ADAM10, EDANS/DABCYL FRET peptide cleavage, 3 h;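 active = inhibition above a per-campaign cutoff equal to the mean of compounds falling between control-based bounds plus 3 SD, cut at about 20% in these data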;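 also: 0% = DMSO wells while the 100% control is not disclosed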
Target sequence (O14672 214-748 limits assumed): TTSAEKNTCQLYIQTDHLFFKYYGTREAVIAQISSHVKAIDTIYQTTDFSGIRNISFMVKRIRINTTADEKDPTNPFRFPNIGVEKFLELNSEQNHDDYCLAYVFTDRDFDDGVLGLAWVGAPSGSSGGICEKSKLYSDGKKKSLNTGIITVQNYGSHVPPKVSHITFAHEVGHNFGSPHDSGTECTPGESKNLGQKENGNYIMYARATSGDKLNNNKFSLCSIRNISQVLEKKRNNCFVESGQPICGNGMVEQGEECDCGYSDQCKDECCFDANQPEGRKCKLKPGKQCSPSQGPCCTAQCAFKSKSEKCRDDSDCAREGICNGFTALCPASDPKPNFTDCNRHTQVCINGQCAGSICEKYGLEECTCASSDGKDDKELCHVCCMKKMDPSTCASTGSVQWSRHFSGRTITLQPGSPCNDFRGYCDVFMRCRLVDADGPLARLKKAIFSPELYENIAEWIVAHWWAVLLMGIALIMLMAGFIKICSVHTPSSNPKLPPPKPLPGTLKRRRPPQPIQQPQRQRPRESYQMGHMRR
NR3A LBD binder: binders of NR3A ligand-binding domain, primary screen, biophysical, differential scanning fluorimetry, uHTS; Tm shift relative to glycine control, % at 25 µM; NR3A LBD differential scanning fluorimetry, Tm shift; 0% = protein alone, 100% = glycine-bound protein; Glutamate receptor ionotropic, NMDA 3A (GRIN3A) ligand-binding domain; 340,000 compounds, 2.5% hits; AID 1259313, 2017;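 active = melting temperature shift of at least 10% of the positive control shift, at one fixed dose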
FAS-TE inh: FAS thioesterase domain inhibitors, primary screen, biochemical, fluorescence intensity, uHTS; Fatty acid synthase (Homo sapiens), P49327; recombinant FAS-TE, OMFH fluorogenic substrate, fluorescence endpoint; inhibition, % at 15 µM; 360,000 compounds, 0.67% hits;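 active = compounds whose normalised, plate-corrected inhibition of enzyme fluorescence in the single-dose primary screen is 50% or more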;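 also: 0% = DMSO with enzyme and 100% = substrate without enzyme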
ADAM17 inh: ADAM17 inhibitors, primary screen, biochemical, QFRET; inhibition, % at 6.95 µM; recombinant ADAM17, EDANS/DABCYL FRET peptide cleavage; AID 720648, 2013; 370,000 compounds, 0.83% hits;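 active = inhibition above the mean of compounds lying between control limits plus 3 SD, set per campaign, cut at about 8.5% in these data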;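 also: 0% = DMSO-only wells as the low control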
FAS-TE inh conf: FAS thioesterase domain inhibitors, confirmation, biochemical, fluorescence intensity, single concentration. shares compounds with FAS-TE inh. recombinant FAS-TE, OMFH fluorogenic substrate. inhibition, % at 15 µM. 2,300 compounds, 45% hits. AID 624325, 2012;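 active = compounds inhibiting the enzyme by at least 50% at 15 µM in any one of the replicates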;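 also: 0% = enzyme with DMSO only and 100% = wells lacking enzyme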
ADAM10 confirm: human ADAM10 inhibitors, confirmation, biochemical, QFRET, triplicate; ADAM10 QFRET peptide cleavage, EDANS fluorescence; inhibition, % at 6.95 µM; shares compounds with ADAM10 inh; 2,100 compounds, 1% hits;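 active = inhibition above about 20% chosen separately for each screening run, limit read from the data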;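 also: 0% = DMSO wells and 100% = marimastat wells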
ADAM17 counter: ADAM17 inhibitors, counter-screen for ADAM10 exosite inhibitor project, biochemical, QFRET, high throughput. ADAM17 QFRET peptide cleavage, EDANS fluorescence. inhibition, % at 6.95 µM. shares compounds with ADAM10 inh. AID 743214, 2013. 2,100 compounds, 0.5% hits;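 active = mean triplicate inhibition above the solvent-only control wells' mean plus 3 SD, cut at about 12% in these data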;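 also: 0% = DMSO wells and 100% = marimastat wells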
hGIII sPLA2 conf: human group III sPLA2 inhibitors, confirmation, biochemical, QFRET, triplicate | shares compounds with sPLA2-III inh | inhibition, % at 12.2 µM | 2,000 compounds, 34% hits | recombinant hGIII-sPLA2, BODIPY PC-A2 QFRET fluorescence;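 active = mean inhibition across triplicates above the hit cutoff set in the earlier primary screen, cut at about 19% in these data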;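 also: 0% = enzyme with DMSO and 100% = DMSO wells lacking enzyme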
BODIPY interf: 535nm fluorescence optical interference, confirmation, artefact control for HGIII-sPLA2 inhibitor project, biochemical, QFRET. shares compounds with sPLA2-III inh. BODIPY FL product fluorescence interference. inhibition, % at 12.2 µM. 2,000 compounds, 8.5% hits. AID 743282, 2014;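 active = average inhibition above the solvent-only control mean plus 3 SD, cut at about 6% in these data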;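 also: 0% = DMSO with substrate plus product and 100% = DMSO with substrate alone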
The depositor's hits bear a star; x = no result given.

SMILES | sPLA2-III inh | ADAM10 inh | NR3A LBD binder | FAS-TE inh | ADAM17 inh | ADAM10 confirm | ADAM17 counter | others
COC(=O)c1sccc1NC(=O)Nc1cccc([N+](=O)[O-])c1 | -1 | -8 | 0 | 23 | -5 | x | x
Cc1ccc(S(=O)(=O)N(C)C[C@@H]2OCCCC[C@H](C)Oc3ccc(NC(=O)Nc4ccc(F)cc4)cc3C(=O)N([C@H](C)CO)C[C@H]2C)cc1 | -25 | 23* | x | 62* | 8 | 7 | 3 | FAS-TE inh conf=0
COC(=O)c1ccc(-c2ccc3c(c2)[C@]2(CCC[C@@H](O)[C@@H]2NC(=O)CCc2ccccc2)C(=O)N3Cc2ccccc2)cc1 | 8 | -77 | x | x | -37 | x | x
Clc1ccccc1-c1nn2c(-c3cc(-c4ccccc4)n[nH]3)nnc2s1 | -10 | 1 | x | x | 2 | x | x
Cc1ccc(S(=O)(=O)Nc2ccc3c(c2)C(=O)N([C@@H](C)CO)C[C@@H](C)[C@@H](CN(C)S(=O)(=O)c2ccccc2)OCCCC[C@H](C)O3)cc1 | -50 | 23* | x | 79* | 8 | 7 | 2 | FAS-TE inh conf=-2
CCOc1cc(/C=C/c2ccc3cccc([N+](=O)[O-])c3n2)ccc1O | -13 | 22* | 25* | 12 | 7 | 7 | 1
COc1ccc(N2CCN(CCNS(=O)(=O)c3ccc(C)cc3)CC2)cc1 | 3 | 86* | 0 | 0 | 3 | 2 | 2
CCc1ccccc1OCC(=O)Nc1cccc(S(=O)(=O)NCc2ccco2)c1 | -13 | 0 | -3 | 20 | 0 | x | x
O=C(CN(C(=O)c1ccc(Cl)cc1)C1CCCCC1)Nc1ccc(Cl)c([N+](=O)[O-])c1 | 20* | -1 | 8 | 76* | -3 | x | x | FAS-TE inh conf=12;hGIII sPLA2 conf=-7;BODIPY interf=-16
NC(=O)NC(=O)COC(=O)c1cccc(NS(=O)(=O)/C=C/c2ccccc2)c1 | -21 | 3 | 0 | -5 | 3 | x | x
COc1ccc(S(=O)(=O)N2CCN(C(=O)c3ccc([N+](=O)[O-])o3)CC2)cc1 | 5 | 21* | 1 | 4 | 5 | 1 | 1
CC(Nc1nc(-c2ccc(F)cc2)cs1)c1nc2cc(Cl)c(N3CCCCC3)cc2n1CCCO (configuration not stated) | -12 | 42* | 2 | 10 | 4 | 4 | 2
N#Cc1c(N)[nH]c2ccc(Sc3ccccc3)cc12 | -17 | 25* | 109* | 32 | 1 | 3 | 2
CCCN(CC(=O)Nc1cc(Cl)cc(Cl)c1)CC(=O)Nc1ccc(F)c(F)c1F | -21 | 28* | 20* | 51* | 13* | 12 | 3 | FAS-TE inh conf=34
C/C(=N\OCC(=O)Nc1ccc(F)c(F)c1F)c1cc2ccccc2o1 | -6 | 4 | -8 | 48 | 0 | x | x
FC(F)(F)c1cc(CCN2C(=S)NC[C@@H]2Cc2ccccc2)cc(C(F)(F)F)c1 | 13 | 27* | 13* | -27 | 8 | 12 | 4
O=C1c2cccc(OCc3ccc(F)cc3)c2CCN1Cc1ccccc1 | -12 | 20* | 0 | 23 | 5 | 4 | 2
COc1ccc([N+](=O)[O-])cc1NC(=O)CSc1nc(C)cc(C)n1 | 13 | 5 | 2 | 18 | 5 | x | x
N#Cc1cc(NC2CCCC2)c([N+](=O)[O-])cc1C#N | 25* | -13 | 5 | 54* | -4 | x | x | FAS-TE inh conf=22;hGIII sPLA2 conf=8;BODIPY interf=-1
CN(CC(=O)Nc1ccc(Cl)c(C(F)(F)F)c1)C(=O)Cc1c[nH]c2ccccc12 | -131 | 25* | 12* | 22 | -4 | 1 | 0
CCCN(CC(=O)Nc1ccccc1Br)CC(=O)Nc1ccc(F)c(F)c1F | -1 | 3 | -10 | 18 | 0 | x | x
O=C(C1CCCN(Cc2ccc(F)cc2)C1)N1CCCCC1 (configuration not stated) | 10 | -2 | 0 | -2 | 1 | x | x
C=C(C)CNC(=S)NNC(=O)CCn1c2ccccc2c2ccccc21 | 1 | 2 | 1 | 2 | 2 | x | x
Cc1ccc(NC(=O)C(C)c2ccc([N+](=O)[O-])cc2)cc1Cl (configuration not stated) | -17 | 24* | 12* | 59* | 7 | 5 | 1 | FAS-TE inh conf=45
O=C(C(=Cc1ccccc1)c1ccccc1)c1ccccc1 | -6 | 16 | x | 42 | 3 | x | x
SMILES | sPLA2-III inh | ADAM10 inh | NR3A LBD binder | FAS-TE inh | ADAM17 inh | ADAM10 confirm | ADAM17 counter | others
COCCn1c(=NC(=O)c2ccc(S(=O)(=O)N3CCCc4ccccc43)cc2)sc2cc(S(C)(=O)=O)ccc21 | 20* | -8 | -6 | 84* | -4 | x | x | FAS-TE inh conf=32*;hGIII sPLA2 conf=-8;BODIPY interf=-1
COc1ccc(Br)cc1CN(C)C(C)C(=O)Nc1cc([N+](=O)[O-])ccc1OC (configuration not stated) | 20* | 7 | -2 | 54* | 0 | x | x | FAS-TE inh conf=26;hGIII sPLA2 conf=8;BODIPY interf=-8
COc1ccc(C(=O)OCCCN(C)C2CN(Cc3cn(Cc4ccccc4Cl)nn3)S(=O)(=O)C2)cc1OC (configuration not stated) | -1 | -5 | x | x | -6 | x | x
COc1ccc(C2CC(c3ccccc3)=NN2S(=O)(=O)c2ccc(C)cc2)c(OC)c1 (configuration not stated) | 5 | 23* | 4 | 58* | 7 | 7 | 2 | FAS-TE inh conf=12
CN(C)S(=O)(=O)c1cccc(C(=O)N/N=C\c2ccnc3ccccc23)c1 | 0 | -23 | x | x | 0 | x | x
COc1ccc(-n2c(COc3ccc(Cl)cc3)nnc2SCC(=O)c2ccc(-c3ccccc3)cc2)cc1 | -6 | 11 | x | x | 8 | x | x
Cc1cc2nc(/N=C(\N)NC(=O)N3c4ccccc4Sc4ccccc43)nc(C)c2cc1C | 21* | -38 | -13 | 62* | -14 | x | x | FAS-TE inh conf=14;hGIII sPLA2 conf=2;BODIPY interf=0
CCOc1ccc(NC(=O)c2nnn(CC(=O)Nc3ccccc3OCC)c2N)cc1 | -13 | 2 | -2 | -3 | -5 | x | x
C[C@@H]1CCCCO[C@H](CN(C)S(=O)(=O)c2cccs2)[C@@H](C)CN([C@H](C)CO)C(=O)c2cc(NC(=O)Nc3ccc4c(c3)OCO4)ccc2O1 | -8 | 20* | x | 60* | 5 | 5 | 1 | FAS-TE inh conf=11
